Test results as given in PubChem BioAssay (NCATS).
Values joined by “and” are separate entries in the source; they are usually repeats but may differ in a detail not shown here. Equal values may be shown once. Inconclusive results are not listed. Active and inactive are the calls of the source. The call rests on the fitted dose curve.

Target: Vitamin D3 receptor (Homo sapiens) (UniProt P11473)
Sequence (P11473 whole entry, looked up): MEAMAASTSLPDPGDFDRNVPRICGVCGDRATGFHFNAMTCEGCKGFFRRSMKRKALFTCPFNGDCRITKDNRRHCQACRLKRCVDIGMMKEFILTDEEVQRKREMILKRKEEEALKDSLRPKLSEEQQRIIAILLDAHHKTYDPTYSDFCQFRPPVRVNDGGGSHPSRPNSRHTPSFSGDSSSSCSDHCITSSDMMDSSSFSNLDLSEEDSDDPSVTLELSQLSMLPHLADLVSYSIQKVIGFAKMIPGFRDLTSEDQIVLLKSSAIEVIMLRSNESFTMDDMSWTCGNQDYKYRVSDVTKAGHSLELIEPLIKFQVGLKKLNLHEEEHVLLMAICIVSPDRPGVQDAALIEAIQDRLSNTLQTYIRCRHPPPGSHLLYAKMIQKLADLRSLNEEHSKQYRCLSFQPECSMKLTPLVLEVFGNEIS
Test: qHTS assay for small molecule agonists of vitamin D receptor signaling (AID 588543);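 further: 0% = DMSO basal and 100% = reference agonist control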
Settings: HEK293T VDR-UAS-bla, beta-lactamase ratio, 16 h; series mostly up to 76.8 µM; activation: at the top concentration
Procedure, shortened: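 Agonist-mode beta-lactamase reporter: HEK293T VDR-UAS-bla cells in charcoal-stripped 2% FBS, compound series 16 h 37 C, CCF4 2 h RT. EC50 from Hill fit, scaled against DMSO and 50 nM calcitriol control.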
For `CCC(=O)O[C@H]1CC[C@H]2[C@@H]3CCC4=CC(=O)CC[C@]4(C)[C@H]3CC[C@]12C`, the “activation” value was -3.19% (inactive).
In the case of `CN(C)C(=S)SSC(=S)N(C)C`, the outcome is reported as “inactive”.
For `C=CCOC(Cn1ccnc1)c1ccc(Cl)cc1Cl` (stereo not drawn), the “activation” value was 15% (inactive).
In the case of `O=C(NC(=O)c1c(F)cccc1F)Nc1cc(Cl)c(OC(F)(F)C(F)C(F)(F)F)cc1Cl` (stereo not drawn), the “activation” value is reported as -3.67% (inactive).
In the case of `C[C@H]1C(=O)O[C@@H]2CCN3CC=C(COC(=O)[C@](C)(O)[C@]1(C)O)[C@H]23`, the “activation” value is reported as -0.0579% (inactive).
In the case of `CCCCCCCCC(=O)NCc1ccc(O)c(OC)c1`, the “activation” value is reported as -4.15% (inactive).
With `CCNc1nc(Cl)nc(NCC)n1` the “activation” value was -1.1% (inactive).
For `Cc1ccc(N=CN(C)C=Nc2ccc(C)cc2C)c(C)c1`, the “activation” value was -7.56% (inactive).
In the case of `CC[n+]1c(-c2ccccc2)c2cc(N)ccc2c2ccc(N)cc21`, the “activation” value is reported as 13.6% (inactive).
With `COP(=O)(OC)C(O)C(Cl)(Cl)Cl` (stereo not drawn) the “activation” value was 5.6% (inactive).
In the case of `CCCCCCCCCCCC[N+](C)(C)CCOc1ccccc1`, the “activation” value is reported as -2.95% (inactive).
For `O=c1n(Cl)c(=O)n(Cl)c(=O)n1Cl`, the “activation” value was 4.97% (inactive).
For `CNC(=O)Oc1cccc2ccccc12`, the outcome was “inactive”.
In the case of `COCC(=O)N(c1c(C)cccc1C)C(C)C(=O)OC` (stereo not drawn), the “activation” value is reported as -1.38% (inactive).

Test system: not listed separately
Test: qHTS assay for small molecule agonists of retinoid X receptor alpha signaling (AID 588544);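 on activation: 0% = DMSO basal wells and 100% = reference agonist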
Settings: HEK293T RXRa-UAS-bla, beta-lactamase reporter, 18 h; 530 nm emission
For `C=CCOC(Cn1ccnc1)c1ccc(Cl)cc1Cl` (stereo not drawn), the max response was -17.1% and -12.6%.
`O=C(NC(=O)c1c(F)cccc1F)Nc1cc(Cl)c(OC(F)(F)C(F)C(F)(F)F)cc1Cl` (stereo not drawn) gave a max response of 11.9%.
Compound `C[C@H]1C(=O)O[C@@H]2CCN3CC=C(COC(=O)[C@](C)(O)[C@]1(C)O)[C@H]23` has a max response of -6.89%.
Work on `CCCCCCCCC(=O)NCc1ccc(O)c(OC)c1` yielded a max response of 2.94%.
With `COP(=O)(OC)OC=C(Cl)Cl` the max response was -12.2% and -24.6% and -4.24%.
In the case of `CCNc1nc(Cl)nc(NCC)n1`, the max response is reported as -18.2%.
Work on `Oc1c(Br)cc(Br)cc1Br` yielded a max response of -20.6%.
With `O=c1n(Cl)c(=O)n(Cl)c(=O)n1Cl` the max response was -19.7%.
Work on `C[C@@H]1C[C@@H]([C@H](O)CC2CC(=O)NC(=O)C2)C(=O)[C@@H](C)C1` yielded a max response of -10.1%.
For `CNC(=O)Oc1cccc2ccccc12`, the max response was -5.93% and -0.426%.
For `COCC(=O)N(c1c(C)cccc1C)C(C)C(=O)OC` (stereo not drawn), the max response was 3.24%.

Target: Retinoic acid receptor RXR-alpha (Homo sapiens) (UniProt P19793)
Sequence (P19793 whole entry, looked up): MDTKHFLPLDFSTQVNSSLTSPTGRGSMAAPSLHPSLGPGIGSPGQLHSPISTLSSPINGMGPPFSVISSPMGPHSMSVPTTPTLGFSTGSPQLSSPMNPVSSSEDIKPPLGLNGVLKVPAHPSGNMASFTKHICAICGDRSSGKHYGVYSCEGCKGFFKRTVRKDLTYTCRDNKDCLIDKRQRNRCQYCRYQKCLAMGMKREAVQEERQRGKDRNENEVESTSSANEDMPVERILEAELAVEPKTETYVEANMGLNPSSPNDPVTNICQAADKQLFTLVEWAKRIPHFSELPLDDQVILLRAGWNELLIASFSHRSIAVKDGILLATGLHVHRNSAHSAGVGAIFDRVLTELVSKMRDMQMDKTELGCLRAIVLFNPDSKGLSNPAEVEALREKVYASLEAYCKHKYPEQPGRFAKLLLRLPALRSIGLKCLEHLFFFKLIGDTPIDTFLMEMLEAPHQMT
Test: as above
Settings: HEK293T RXRa-UAS-bla, beta-lactamase reporter, 18 h; series mostly up to 76.7 µM; activation: at the top concentration
In the case of `C=CCOC(Cn1ccnc1)c1ccc(Cl)cc1Cl` (stereo not drawn), the outcome is reported as “inactive”.
For `O=C(NC(=O)c1c(F)cccc1F)Nc1cc(Cl)c(OC(F)(F)C(F)C(F)(F)F)cc1Cl` (stereo not drawn), the “activation” value was -21.4% (inactive).
For `C[C@H]1C(=O)O[C@@H]2CCN3CC=C(COC(=O)[C@](C)(O)[C@]1(C)O)[C@H]23`, the “activation” value was 9.64% (inactive).
With `CCCCCCCCC(=O)NCc1ccc(O)c(OC)c1` the “activation” value was 2.53% (inactive).
In the case of `COP(=O)(OC)OC=C(Cl)Cl`, the outcome is reported as “inactive”.
For `CCNc1nc(Cl)nc(NCC)n1`, the “activation” value was 13.1% (inactive).
With `Oc1c(Br)cc(Br)cc1Br` the “activation” value was 17.1% (inactive).
For `O=c1n(Cl)c(=O)n(Cl)c(=O)n1Cl`, the “activation” value was -4.93% (inactive).
For `C[C@@H]1C[C@@H]([C@H](O)CC2CC(=O)NC(=O)C2)C(=O)[C@@H](C)C1`, the “activation” value was 5.86% (inactive).
In the case of `CNC(=O)Oc1cccc2ccccc12`, the outcome is reported as “inactive”.
For `COCC(=O)N(c1c(C)cccc1C)C(C)C(=O)OC` (stereo not drawn), the “activation” value was 1.55% (inactive).

Target: Thyroid hormone receptor beta (Homo sapiens) (UniProt P10828)
Sequence (P10828 whole entry, looked up): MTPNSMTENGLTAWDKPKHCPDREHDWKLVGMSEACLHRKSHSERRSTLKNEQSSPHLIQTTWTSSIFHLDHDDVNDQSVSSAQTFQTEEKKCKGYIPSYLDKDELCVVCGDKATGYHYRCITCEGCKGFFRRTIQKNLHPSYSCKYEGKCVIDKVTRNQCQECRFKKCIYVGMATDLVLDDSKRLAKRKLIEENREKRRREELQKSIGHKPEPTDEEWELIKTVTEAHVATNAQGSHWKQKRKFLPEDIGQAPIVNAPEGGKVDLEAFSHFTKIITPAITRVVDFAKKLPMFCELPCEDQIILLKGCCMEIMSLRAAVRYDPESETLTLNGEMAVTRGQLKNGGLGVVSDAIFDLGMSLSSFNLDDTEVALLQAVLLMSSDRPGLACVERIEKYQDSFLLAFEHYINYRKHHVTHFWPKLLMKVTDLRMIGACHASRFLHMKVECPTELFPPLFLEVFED
Test: qHTS assay for small molecule agonists of thyroid hormone receptor beta signaling (AID 588545)
Settings: TR-UAS-bla GripTite HEK 293, beta-lactamase ratio, agonist mode, 18 h, percent of T3 response, DMSO as zero; series mostly up to 76.7 µM; activation: at the top concentration
Procedure, shortened: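 Agonist activity was read as beta-lactamase CCF4 fluorescence (405 ex, 460/530 em), scaled between DMSO (0%) and 10 nM T3 (100%), then Hill-fitted for EC50 and efficacy. HEK 293 TR-UAS-bla cells in 2% charcoal/dextran FBS medium were exposed 18 h at 37 C.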
For `CCOP(=S)(OCC)O/N=C(\C#N)c1ccccc1`, the “activation” value was 14.3% (inactive).
With `O=C(CCl)c1ccc(Cl)cc1Cl` the “activation” value was -24.4% (inactive).
In the case of `CCC(=O)O[C@H]1CC[C@H]2[C@@H]3CCC4=CC(=O)CC[C@]4(C)[C@H]3CC[C@]12C`, the “activation” value is reported as -14.3% (inactive).
With `CN(C)C(=S)SSC(=S)N(C)C` the outcome was “inactive”.
For `C=CCOC(Cn1ccnc1)c1ccc(Cl)cc1Cl` (stereo not drawn), the outcome was “inactive”.
In the case of `O=C(NC(=O)c1c(F)cccc1F)Nc1cc(Cl)c(OC(F)(F)C(F)C(F)(F)F)cc1Cl` (stereo not drawn), the “activation” value is reported as -5.09% (inactive).
With `CCCCCCCCC(=O)NCc1ccc(O)c(OC)c1` the “activation” value was -10.3% (inactive).
For `COP(=O)(OC)OC=C(Cl)Cl`, the outcome was “inactive”.
For `CCNc1nc(Cl)nc(NCC)n1`, the “activation” value was -10.6% (inactive).
In the case of `Oc1c(Br)cc(Br)cc1Br`, the outcome is reported as “inactive”.
With `N#Cc1nn(-c2c(Cl)cc(C(F)(F)F)cc2Cl)c(N)c1S(=O)C(F)(F)F` (stereo not drawn) the “activation” value was -17.7% (inactive).
For `COP(=O)(OC)C(O)C(Cl)(Cl)Cl` (stereo not drawn), the “activation” value was 23.4% (inactive).
In the case of `O=c1n(Cl)c(=O)n(Cl)c(=O)n1Cl`, the “activation” value is reported as -1.91% (inactive).
In the case of `C[C@@H]1C[C@@H]([C@H](O)CC2CC(=O)NC(=O)C2)C(=O)[C@@H](C)C1`, the outcome is reported as “inactive”.
With `CNC(=O)Oc1cccc2ccccc12` the outcome was “inactive”.

Test system: not listed separately
Test: qHTS assay for small molecule antagonists of retinoid X receptor alpha signaling (AID 588546);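 further: cells stimulated with 9-cis-retinoic acid as agonist; on the % scale 0 is the no-effect control and ±100 the full control effect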
Settings: HEK293T RXRa-UAS-bla, beta-lactamase ratio, antagonist mode; measured here: W530 green channel, cytotoxicity proxy
Procedure, shortened: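 Beta-lactamase reporter inhibition, read as CCF4 fluorescence ratio (ex 405, em 460/530 nm) after 2 h at RT. HEK293T UAS-bla cells, 2500/well, were stimulated with 9-cis-RA at 500 or 100 nM final alongside test compound for 18 h at 37 C.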
Work on `CCC(=O)O[C@H]1CC[C@H]2[C@@H]3CCC4=CC(=O)CC[C@]4(C)[C@H]3CC[C@]12C` yielded a max response of 1.48%.
`COP(=S)(OC)Oc1ccc(Sc2ccc(OP(=S)(OC)OC)cc2)cc1` showed a max response of -1.68%.
`CN(C)C(=S)SSC(=S)N(C)C` gave a max response of 18.1%.
In the case of `Oc1ccc(Cl)cc1Cc1cc(Cl)ccc1O`, the max response is reported as -8.06%.
For `C=CCOC(Cn1ccnc1)c1ccc(Cl)cc1Cl` (stereo not drawn), the max response was -20.1% and -17.9%.
Compound `O=C(NC(=O)c1c(F)cccc1F)Nc1cc(Cl)c(OC(F)(F)C(F)C(F)(F)F)cc1Cl` (stereo not drawn) has a max response of -7.96%.
`C[C@H]1C(=O)O[C@@H]2CCN3CC=C(COC(=O)[C@](C)(O)[C@]1(C)O)[C@H]23` gave a max response of -18.5%.
`CCCCCCCCC(=O)NCc1ccc(O)c(OC)c1` gave a max response of -4.12%.
For `COP(=O)(OC)OC=C(Cl)Cl`, the max response was -12% and -6.53% and -17.3%.
Work on `CCNc1nc(Cl)nc(NCC)n1` yielded a max response of -7.93%.
With `Oc1c(Br)cc(Br)cc1Br` the max response was 9.85% and -7.56%.
`Cc1ccc(N=CN(C)C=Nc2ccc(C)cc2C)c(C)c1` gave a max response of -10.6%.
In the case of `CC[n+]1c(-c2ccccc2)c2cc(N)ccc2c2ccc(N)cc21`, the max response is reported as -17.9%.
`O=C(Nc1ccc(Cl)cc1)Nc1ccc(Cl)c(Cl)c1` showed a max response of -4.96%.
Work on `O=c1n(Cl)c(=O)n(Cl)c(=O)n1Cl` yielded a max response of -7.37%.
In the case of `CNC(=O)Oc1cccc2ccccc12`, the max response is reported as -8.18% and 5.92%.
`COCC(=O)N(c1c(C)cccc1C)C(C)C(=O)OC` (stereo not drawn) gave a max response of 1.9%.
